Where “and” joins values, the source holds several entries; their conditions need not be identical. Equal entries are not always repeated. Unmarked numbers belong to inactive results. Calls of active or inactive are those of the source. Unless noted, no rule for the calls is given here.
System: Hepatitis C virus NS3 helicase
Experiment: HCV NS3 helicase inhibitors, primary screen, biochemical, fluorescence polarization, LOPAC1280 library (AID 687035; in the data active = inhibition above about 37%)
Conditions: Purified HCV NS3 helicase, Cy5-dT15 ssDNA binding fluorescence polarization; stronger effect = higher value; concentration not given here

Row | SMILES | inhibition [%]
1 | CC(C)(C)c1ccc(C(O)CCCN2CCC(C(O)(c3ccccc3)c3ccccc3)CC2)cc1 (centres undefined) | -3
2 | O=C(O)COCCN1CCN(C(c2ccccc2)c2ccc(Cl)cc2)CC1 (centres undefined) | -1
3 | Cc1ccc(/C(=C\CN2CCCC2)c2ccccn2)cc1 | 1
4 | CC(C)(C(=O)O)c1ccc(C(O)CCCN2CCC(C(O)(c3ccccc3)c3ccccc3)CC2)cc1 (centres undefined) | -1

System: not listed separately
Experiment: Cy5 fluorescence quenching or enhancement artefacts, artefact control for HCV NS3 helicase inhibitor project, biochemical, LOPAC1280 (AID 687037)
Conditions: Cy5-DNA-NS3h complex fluorescence interference counterscreen

Row | SMILES | fluorescence ratio (interference)
5 | CC(C)(C)c1ccc(C(O)CCCN2CCC(C(O)(c3ccccc3)c3ccccc3)CC2)cc1 (centres undefined) | 0.9
6 | O=C(O)COCCN1CCN(C(c2ccccc2)c2ccc(Cl)cc2)CC1 (centres undefined) | 1
7 | Cc1ccc(/C(=C\CN2CCCC2)c2ccccn2)cc1 | 1
8 | CC(C)(C(=O)O)c1ccc(C(O)CCCN2CCC(C(O)(c3ccccc3)c3ccccc3)CC2)cc1 (centres undefined) | 1.1

System: not listed separately
Experiment: Cy5 fluorescence interference with SSB-bound oligo, artefact control for HCV NS3 helicase inhibitor project, biochemical, NIH Clinical Collection, E. coli SSB (AID 743268)
Conditions: not given

Row | SMILES | fluorescence ratio
9 | O=C(NCC1CCCCN1)c1cc(OCC(F)(F)F)ccc1OCC(F)(F)F (centres undefined) | 1.08
10 | C[N+]1(C)CCC(OC(=O)C(O)(c2ccccc2)C2CCCC2)C1 (centres undefined) | 1.05 and 1.06
11 | CN1[C@@H]2CC(OC(=O)[C@H](CO)c3ccccc3)C[C@H]1[C@@H]1O[C@@H]12 (some centres undefined) | 0.95
12 | CC(C)(C(=O)O)c1ccc(C(O)CCCN2CCC(C(O)(c3ccccc3)c3ccccc3)CC2)cc1 (centres undefined) | 1.07
13 | CC(C)n1c(/C=C/[C@@H](O)C[C@@H](O)CC(=O)O)c(-c2ccc(F)cc2)c2ccccc21 | 1.05

System: Hepatitis C virus NS3 helicase
Experiment: HCV NS3 helicase inhibitors, primary screen, biochemical, fluorescence polarization, NIH Clinical Collection (AID 743270)
Conditions: NS3 helicase binding to Cy5-dT15 DNA, stronger effect = higher value, concentration not given here

Row | SMILES | inhibition
14 | O=C(NCC1CCCCN1)c1cc(OCC(F)(F)F)ccc1OCC(F)(F)F (centres undefined) | -15%
15 | O=C(O)COCCN1CCN(C(c2ccccc2)c2ccc(Cl)cc2)CC1 (centres undefined) | -12.3%
16 | C[N+]1(C)CCC(OC(=O)C(O)(c2ccccc2)C2CCCC2)C1 (centres undefined) | 2.77% and 0.45%
17 | CN1[C@@H]2CC(OC(=O)[C@H](CO)c3ccccc3)C[C@H]1[C@@H]1O[C@@H]12 (some centres undefined) | -1.98%
18 | CC(C)(C(=O)O)c1ccc(C(O)CCCN2CCC(C(O)(c3ccccc3)c3ccccc3)CC2)cc1 (centres undefined) | -4.09%
19 | CC(C)n1c(/C=C/[C@@H](O)C[C@@H](O)CC(=O)O)c(-c2ccc(F)cc2)c2ccccc21 | -2.27%

Target: Single-stranded DNA-binding protein (Escherichia coli (strain K12)) (UniProt P0AGE0)
Experiment: E. coli SSB displacement from DNA, counter-screen for HCV NS3 helicase inhibitor project, biochemical, fluorescence polarization, NIH Clinical Collection (AID 743271; in the data active = inhibition above about 28%)
Conditions: stronger effect = higher value, concentration not given here

Row | SMILES | inhibition
20 | O=C(NCC1CCCCN1)c1cc(OCC(F)(F)F)ccc1OCC(F)(F)F (centres undefined) | 19.4%
21 | O=C(O)COCCN1CCN(C(c2ccccc2)c2ccc(Cl)cc2)CC1 (centres undefined) | -1.24%
22 | C[N+]1(C)CCC(OC(=O)C(O)(c2ccccc2)C2CCCC2)C1 (centres undefined) | 1.44% and 1.81%
23 | CN1[C@@H]2CC(OC(=O)[C@H](CO)c3ccccc3)C[C@H]1[C@@H]1O[C@@H]12 (some centres undefined) | 1.44%
24 | CC(C)(C(=O)O)c1ccc(C(O)CCCN2CCC(C(O)(c3ccccc3)c3ccccc3)CC2)cc1 (centres undefined) | 1.05%
25 | CC(C)n1c(/C=C/[C@@H](O)C[C@@H](O)CC(=O)O)c(-c2ccc(F)cc2)c2ccccc21 | 2.57%

System: not listed separately
Experiment: fluorescence interference in NS3h assay format, artefact control for HCV NS3 helicase inhibitor project, biochemical, NIH Clinical Collection (AID 743272);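 also: HCV NS3 helicase with a Cy5 labelled single stranded DNA probe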
Conditions: fluorescence interference counterscreen, stronger effect = lower value

Row | SMILES | fluorescence ratio
26 | O=C(NCC1CCCCN1)c1cc(OCC(F)(F)F)ccc1OCC(F)(F)F (centres undefined) | 0.81
27 | O=C(O)COCCN1CCN(C(c2ccccc2)c2ccc(Cl)cc2)CC1 (centres undefined) | 1.01
28 | C[N+]1(C)CCC(OC(=O)C(O)(c2ccccc2)C2CCCC2)C1 (centres undefined) | 1.05 and 1
29 | CN1[C@@H]2CC(OC(=O)[C@H](CO)c3ccccc3)C[C@H]1[C@@H]1O[C@@H]12 (some centres undefined) | 0.9
30 | CC(C)(C(=O)O)c1ccc(C(O)CCCN2CCC(C(O)(c3ccccc3)c3ccccc3)CC2)cc1 (centres undefined) | 1.04
31 | CC(C)n1c(/C=C/[C@@H](O)C[C@@H](O)CC(=O)O)c(-c2ccc(F)cc2)c2ccccc21 | 1.03

System: Neuropilin-2 / VEGF-C interaction (human)
Experiment: inhibitors of NRP2–VEGF-C binding, biochemical, microplate binding format, z-score (AID 743281)
Conditions: microplate NRP2/VEGF-C binding assay; stronger effect = lower value

Row | SMILES | z-score
32 | Clc1ccccc1CN1CCc2sccc2C1 | 0.918
33 | C[N+]1(C)CCC(OC(=O)C(O)(c2ccccc2)C2CCCC2)C1 (centres undefined) | -0.121
34 | CN1[C@@H]2CC(OC(=O)[C@H](CO)c3ccccc3)C[C@H]1[C@@H]1O[C@@H]12 (some centres undefined) | -0.461

System: not listed separately
Experiment: stimulators of insulin release from INS-1E, primary screen, cell-based, 5 mM glucose, NPC library (AID 1117329;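 active = compound raises insulin release from rat beta cells at 5 mM glucose, no numeric limit stated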)
Conditions: rat INS-1E insulin secretion, at 10 µM, stronger effect = higher value

Row | SMILES | insulin secretion stimulation
35 | CC(C)(C)c1ccc(C(O)CCCN2CCC(C(O)(c3ccccc3)c3ccccc3)CC2)cc1 (centres undefined) | 5.9%
36 | O=C(NCC1CCCCN1)c1cc(OCC(F)(F)F)ccc1OCC(F)(F)F (centres undefined) | 3.7%
37 | O=C(O)COCCN1CCN(C(c2ccccc2)c2ccc(Cl)cc2)CC1 (centres undefined) | 4.3%
38 | CC(C)c1c(C(=O)Nc2ccccc2)c(-c2ccccc2)c(-c2ccc(F)cc2)n1CC[C@@H](O)C[C@@H](O)CC(=O)O | 3.7%
39 | Cc1ccc(/C(=C\CN2CCCC2)c2ccccn2)cc1 | 24% (active)
40 | CC(C)(C)CC(C)(C)c1ccc(OCCOCC[N+](C)(C)Cc2ccccc2)cc1 | 4.2%
41 | Clc1ccccc1CN1CCc2sccc2C1 | -2.1%
42 | C[N+]1(C)CCC(OC(=O)C(O)(c2ccccc2)C2CCCC2)C1 (centres undefined) | 1.8%
43 | CN1[C@@H]2CC(OC(=O)[C@H](CO)c3ccccc3)C[C@H]1[C@@H]1O[C@@H]12 (some centres undefined) | 0.9%
44 | CC(C)(C(=O)O)c1ccc(C(O)CCCN2CCC(C(O)(c3ccccc3)c3ccccc3)CC2)cc1 (centres undefined) | 2.1%
45 | CC(C)n1c(/C=C/[C@@H](O)C[C@@H](O)CC(=O)O)c(-c2ccc(F)cc2)c2ccccc21 | 3.6%
46 | CN(C)C(=N)N=C(N)N | -2.3%
47 | O=C(O)c1cn(C2CC2)c2cc(N3CCNCC3)c(F)cc2c1=O | -0.6%
48 | COc1ccc(-c2nc3ccc(C4=NNC(=O)CC4C)cc3[nH]2)cc1 (centres undefined) | 2.8%
49 | O=S(=O)(c1cccc2cnccc12)N1CCCNCC1 | 4.95%
50 | CS(=O)(=O)c1ccc([C@@H](O)[C@@H](CF)NC(=O)C(Cl)Cl)cc1 | 1.8%
51 | C[C@@H](O[C@H]1OCCN(Cc2n[nH]c(=O)[nH]2)[C@H]1c1ccc(F)cc1)c1cc(C(F)(F)F)cc(C(F)(F)F)c1 | 1.6%
52 | NCCCC(O)(P(=O)(O)O)P(=O)(O)O | 2.3%
53 | CC1(C)[C@H](C(=O)O)N2C(=O)C[C@H]2S1(=O)=O | -1.5%
54 | O=C(O)CCn1c2c(c3ccccc31)C[C@H](NS(=O)(=O)c1ccc(F)cc1)CC2 | 0.95%

Reference: PubChem BioAssay
